Results on 10 molecules are retold here after paper PMC5540273 (PLoS ONE, 2017).

Test systems include STK16; STK33; STK35; STK36; STK39; SYK; SgK110; TAOK1; TAOK2; TAOK3; TBK1; TEC; TESK1; TGFBR2; TIE1; TLK1; TLK2; TGFBR1.
What all share (conditions): n = 1
A further assay has as its system T1, TAK1.
T1 construct: gene MAP3K7

The test system of another assay is T2, TIE2.
T2 construct: gene TEK

The mark [1] stands for this setting: concentration: 1 μM,replicates: in singlicate, 1 µM.
Where [2] appears, read: concentration: 1 μM, replicates: in singlicate.

Each structure is given as a SMILES string. “And” between values parts separate entries of the source, which are not always exact repeats. Equal entries are not always repeated. Where two headings read alike, the source gives them in different places.
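Note: KINOMEscan kinase panel screen.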

As for `Cc1ccc(NC(=O)Nc2cccc(C(F)(F)F)c2)cc1` [GSK955403], the “%Inh” value in the assay on STK16 (1 µM) turned out to be 30%; in the assay on STK33 (1 µM) it was 0%; with STK35 (1 µM), 0%; in the assay on STK36 (1 µM), 10%; in the assay on STK39 (1 µM) it was 3%; in the assay on SYK (1 µM), 19%. The “%Inh” value in the assay with SgK110 (1 µM) is 0%; in the assay on TAK1 (1 µM) it was 13%; with TAOK1 (1 µM), 0%; in the assay on TAOK2 (1 µM), 0%; in the assay on TAOK3 (1 µM) it was 0%; in the assay with TBK1 (1 µM), 33%. Further, the “%Inh” value in the assay with TEC (1 µM) turned out to be 7%; in the assay with TESK1 (1 µM) it was 36%; with TGFBR2 (1 µM), 0%; in the assay with TIE1 (1 µM) it was 13%; in the assay with TIE2 (1 µM) it was 38%; with TLK1 (1 µM), 20%. Besides, the “%Inh” value with TLK2 (1 µM) came out at 3%.

As to `CSc1nn2c(=O)cc(N3CCOCC3)nc2n1Cc1cccc(C(F)(F)F)c1C` [GSK2363608], the “%Inh” value is 23% and 13% in the assay on STK16 (setting [1]); 8% and 13% with STK39 (setting [1]); 30% and 26% in the assay on SYK (setting [1]); 0% and 6% in the assay on SgK110 (setting [1]); 20% and 5% in the assay with TBK1 (setting [1]); 11% and 17% in the assay on TGFBR1 (setting [1]). For the same molecule, the “%Inh” value was 0% and 2% with TIE1 (setting [1]); 8% and 0% in the assay on TLK1 (setting [1]).

With `Cc1ccccc1-n1cnc2c(N)ncnc21` [SKF-97510], the “%Inh” value with STK16 (setting [2]) is reported as 21%; in the assay with STK33 (setting [2]), 0%; in the assay on STK35 (setting [2]) it was 0%; in the assay with STK36 (setting [2]), 27%; in the assay with STK39 (setting [2]), 0%; with SYK (setting [2]), 100%. Also, the “%Inh” value in the assay with SgK110 (setting [2]) is recorded as 0%; with TAK1 (setting [2]), 0%; with TAOK1 (setting [2]), 0%; with TAOK2 (setting [2]), 0%; with TAOK3 (setting [2]) it was 0%; with TBK1 (setting [2]), 7%. In addition, the “%Inh” value stood at 9% with TEC (setting [2]); 3% with TESK1 (setting [2]); 0% with TGFBR1 (setting [2]); 0% with TGFBR2 (setting [2]); 0% with TIE1 (setting [2]); 0% in the assay with TIE2 (setting [2]). The “%Inh” value in the assay with TLK1 (setting [2]) came out at 81%; in the assay on TLK2 (setting [2]), 7%.

As to `Cn1ccc2ncnc(Oc3ccc(Nc4nc5ccccc5[nH]4)cc3)c21`, the “%Inh” value with STK16 (setting [2]) was determined as 15%; with STK33 (setting [2]) it was 0%; in the assay with STK35 (setting [2]), 19%; in the assay on STK36 (setting [2]), 0%; in the assay with STK39 (setting [2]), 0%; in the assay with SYK (setting [2]), 0%. Moreover, the “%Inh” value in the assay with SgK110 (setting [2]), with TAK1 (setting [2]), in the assay with TAOK1 (setting [2]), in the assay on TAOK2 (setting [2]), in the assay with TAOK3 (setting [2]) and in the assay on TBK1 (setting [2]) was 0% in each case. Further, the “%Inh” value in the assay on TEC (setting [2]) came out at 0%; in the assay with TESK1 (setting [2]) it was 0%; in the assay with TGFBR1 (setting [2]) it was 0%; with TGFBR2 (setting [2]), 0%; in the assay on TIE1 (setting [2]), 5%; in the assay on TIE2 (setting [2]) it was 0%. Moreover, the “%Inh” value with TLK1 (setting [2]) and with TLK2 (setting [2]) was 0% throughout.

As to `Cc1csc(-c2nc(Nc3ccncc3)c3ccccc3n2)n1` [GW869640], the “%Inh” value in the assay with STK16 (setting [2]) turned out to be 17%; in the assay on STK33 (setting [2]) it was 18%; in the assay with STK35 (setting [2]), 0%; in the assay with STK36 (setting [2]), 0%; in the assay with STK39 (setting [2]), 0%; in the assay on SYK (setting [2]), 2%. Moreover, the “%Inh” value came to 8% with SgK110 (setting [2]); 25% in the assay on TAK1 (setting [2]); 36% in the assay on TAOK1 (setting [2]); 16% in the assay with TAOK2 (setting [2]); 29% in the assay on TAOK3 (setting [2]); 37% in the assay with TBK1 (setting [2]). Besides, the “%Inh” value in the assay with TEC (setting [2]) is listed as 9%; with TESK1 (setting [2]) it was 13%; in the assay on TGFBR2 (setting [2]), 88%; in the assay with TIE1 (setting [2]), 36%; in the assay with TIE2 (setting [2]) it was 21%; in the assay on TLK1 (setting [2]), 0%. Besides, in the assay with TLK2 (setting [2]), the “%Inh” value was 1%.

In the case of `Cc1cccc(-c2nc(Nc3ccc4[nH]ncc4c3)c3ccccc3n2)n1` [GW857175], the “%Inh” value is reported as 17% in the assay with STK16 (setting [2]); 0% with STK33 (setting [2]); 0% with STK35 (setting [2]); 15% with STK36 (setting [2]); 14% in the assay on STK39 (setting [2]); 5% with SYK (setting [2]). Moreover, the “%Inh” value in the assay with SgK110 (setting [2]) was 0%; in the assay on TAK1 (setting [2]), 0%; in the assay on TAOK1 (setting [2]), 33%; in the assay with TAOK2 (setting [2]), 9%; in the assay on TAOK3 (setting [2]), 19%; with TBK1 (setting [2]), 35%. In addition, the “%Inh” value with TEC (setting [2]) was 3%; with TESK1 (setting [2]), 5%; with TGFBR2 (setting [2]) it was 0%; in the assay on TIE1 (setting [2]) it was 17%; in the assay with TIE2 (setting [2]), 49%; in the assay on TLK1 (setting [2]) it was 23%. The “%Inh” value with TLK2 (setting [2]) was found to be 0%.

Take `COc1ccc2nc(-c3cccc(C)n3)nc(Nc3ccncc3)c2c1` [GSK204919]: the “%Inh” value was determined as 1% with STK16 (setting [2]); 0% in the assay with STK33 (setting [2]); 5% in the assay on STK35 (setting [2]); 0% in the assay on STK36 (setting [2]); 7% in the assay with STK39 (setting [2]); 10% in the assay with SYK (setting [2]). In addition, the “%Inh” value is reported as 2% with SgK110 (setting [2]); 0% with TAK1 (setting [2]); 0% with TAOK1 (setting [2]); 0% in the assay on TAOK2 (setting [2]); 0% in the assay on TAOK3 (setting [2]); 3% in the assay with TBK1 (setting [2]). For the same molecule, the “%Inh” value with TEC (setting [2]) was determined as 8%; with TESK1 (setting [2]), 26%; with TGFBR2 (setting [2]) it was 10%; in the assay with TIE1 (setting [2]), 9%; in the assay with TIE2 (setting [2]), 0%; with TLK1 (setting [2]) it was 0%. The “%Inh” value in the assay on TLK2 (setting [2]) amounted to 0%.

Turning to `COc1ccccc1-c1ccc2c(NC(=O)C3CC3)n[nH]c2n1` [SB-711239], the “%Inh” value came to 28% in the assay on STK16 (setting [2]); 20% in the assay on STK33 (setting [2]); 0% in the assay with STK35 (setting [2]); 6% in the assay with STK36 (setting [2]); 18% in the assay with STK39 (setting [2]); 20% with SYK (setting [2]). In addition, the “%Inh” value in the assay on SgK110 (setting [2]) came out at 14%; with TAK1 (setting [2]), 0%; in the assay on TAOK1 (setting [2]) it was 0%; in the assay on TAOK2 (setting [2]) it was 0%; in the assay on TAOK3 (setting [2]) it was 0%; with TBK1 (setting [2]) it was 26%. Besides, the “%Inh” value in the assay with TEC (setting [2]) is on record as 0%; in the assay on TESK1 (setting [2]), 8%; in the assay on TGFBR1 (setting [2]), 14%; with TGFBR2 (setting [2]), 1%; in the assay with TIE1 (setting [2]), 6%; in the assay on TIE2 (setting [2]), 11%. For the same molecule, the “%Inh” value is on record as 0% with TLK1 (setting [2]) and 2% in the assay with TLK2 (setting [2]).

For `Cc1c(Cn2ccn3c(=O)cc(N4CCOCC4)nc23)cccc1C(F)(F)F` [GSK2289044], the “%Inh” value in the assay on STK16 (setting [2]) was 13%; with STK33 (setting [2]) it was 0%; in the assay with STK35 (setting [2]), 0%; with STK36 (setting [2]), 19%; in the assay on STK39 (setting [2]), 13%; in the assay on SYK (setting [2]), 15%. Moreover, the “%Inh” value with SgK110 (setting [2]) is reported as 0%; in the assay with TAK1 (setting [2]), 0%; with TAOK1 (setting [2]) it was 0%; with TAOK2 (setting [2]), 0%; in the assay on TAOK3 (setting [2]), 0%; with TBK1 (setting [2]), 7%. The “%Inh” value in the assay with TEC (setting [2]) amounted to 0%; with TESK1 (setting [2]) it was 17%; in the assay on TGFBR1 (setting [2]), 0%; in the assay with TGFBR2 (setting [2]) it was 0%; in the assay on TIE1 (setting [2]), 10%; in the assay on TIE2 (setting [2]), 0%. Besides, the “%Inh” value with TLK1 (setting [2]) and in the assay with TLK2 (setting [2]) was 0% throughout.

Take `C[C@@H]1CCCCN1c1cc(-c2ccc3c(N)n[nH]c3c2)nc(N)n1` [GSK2258759]: the “%Inh” value was 19% in the assay on STK16 (setting [2]); 0% in the assay with STK33 (setting [2]); 0% in the assay on STK35 (setting [2]); 0% in the assay with STK36 (setting [2]); 0% in the assay on STK39 (setting [2]); 10% in the assay on SYK (setting [2]). Further, the “%Inh” value with SgK110 (setting [2]) stood at 0%; with TAK1 (setting [2]), 0%; in the assay on TAOK1 (setting [2]) it was 0%; in the assay with TAOK2 (setting [2]) it was 0%; in the assay on TAOK3 (setting [2]) it was 0%; with TBK1 (setting [2]) it was 24%. For the same molecule, the “%Inh” value is listed as 0% with TEC (setting [2]); 0% with TESK1 (setting [2]); 0% in the assay on TGFBR2 (setting [2]); 0% in the assay with TIE1 (setting [2]); 0% with TIE2 (setting [2]); 23% in the assay with TLK1 (setting [2]). Also, the “%Inh” value in the assay on TLK2 (setting [2]) is on record as 4%.
